# Assay outcomes: PubChem BioAssay, National Center for Advancing Translational Sciences (NCATS)
# Rango-impB inh = Rango-importin beta binding inhibition | Potency, µM (top dose mostly 92.2 µM), for the others: top-dose inhibition of complex formation | hit rate 0.031% among 340,000 | Q14974 | Rango CFP/YFP FRET sensor + importin beta, 45 min; calls by dose curve;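 also: potency is read from the fitted curve at half-maximal effect; 0% = DMSO wells and 100% = buffer wells lacking importin beta; nearly all actives have a fitted effect of over 15% in size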
#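 FRET biosensor Rango (snurportin 1 IBB between N-terminal EYFP and C-terminal Cerulean), 50 nM in PBS/1 mM DTT/0.02% Tween-20/0.1% BSA, preincubated 5 min RT with compound; 0.125 microM importin beta added, 45 min RT, CFP/YFP FRET ratio read.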
# KAT2A inh = GCN5L2 (KAT2A) acetyltransferase inhibition; GCN5L2 HAT assay, ThioGlo1 CoA-SH fluorescence; Potency, µM (doses to about 58.9 µM), for inactives: at the highest dose activity change, negative = inhibition, hits mostly inhibitors; hit rate 0.21% among 390,000; Q92830; also: potency is read from the fitted curve at half-maximal effect; % is scaled to controls: 0 for no effect and ±100 for the full control effect
# Target sequence (Q92830 whole entry, looked up): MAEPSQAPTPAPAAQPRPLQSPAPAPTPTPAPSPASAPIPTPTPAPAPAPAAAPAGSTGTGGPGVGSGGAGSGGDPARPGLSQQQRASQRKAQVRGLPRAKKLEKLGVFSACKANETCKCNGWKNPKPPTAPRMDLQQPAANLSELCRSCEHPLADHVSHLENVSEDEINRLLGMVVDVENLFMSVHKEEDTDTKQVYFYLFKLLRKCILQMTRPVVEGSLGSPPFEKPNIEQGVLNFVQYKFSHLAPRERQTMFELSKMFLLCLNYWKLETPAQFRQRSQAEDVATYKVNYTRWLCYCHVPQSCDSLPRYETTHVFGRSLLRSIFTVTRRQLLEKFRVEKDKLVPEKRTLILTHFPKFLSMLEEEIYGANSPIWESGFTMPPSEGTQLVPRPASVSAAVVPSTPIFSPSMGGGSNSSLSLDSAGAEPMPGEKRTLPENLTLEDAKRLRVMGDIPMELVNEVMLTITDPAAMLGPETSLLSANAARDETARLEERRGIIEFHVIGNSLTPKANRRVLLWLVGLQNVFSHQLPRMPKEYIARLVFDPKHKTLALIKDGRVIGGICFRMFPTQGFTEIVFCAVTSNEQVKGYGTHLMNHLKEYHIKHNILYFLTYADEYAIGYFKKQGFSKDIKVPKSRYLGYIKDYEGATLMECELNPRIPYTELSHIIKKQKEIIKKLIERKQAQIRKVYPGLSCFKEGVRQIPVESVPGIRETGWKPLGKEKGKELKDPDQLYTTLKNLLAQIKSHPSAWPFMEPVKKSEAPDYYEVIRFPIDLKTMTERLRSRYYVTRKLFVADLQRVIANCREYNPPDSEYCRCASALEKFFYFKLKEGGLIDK
#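 Free CoA generated was detected with ThioGlo1 (50uM) fluorescence at Ex340nm/Em540nm, read immediately and after 20 min at room temperature. Enzyme, 20 nM in HEPES pH 7.5 buffer, saw compounds 15 min before adding 75uM H3(1-25) peptide and 70uM acetyl-CoA.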
# Rango release inh = inhibition of RanGTP-driven Rango-importin beta dissociation. O95149+P62826. Biochemical FRET Rango-importin beta, RanGTP-induced dissociation. Potency, µM (doses to about 46.1 µM), without a hit: at the highest dose activity change, negative = inhibition. hit rate 0.071% among 340,000; calls by dose curve; also: potency is read from the fitted curve at half-maximal effect; % of control where 0% means no effect; nearly all actives have a fitted effect of over 45% in size
#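 Compounds sat 5 min at room temperature with 0.1 uM Rango biosensor plus 0.25 uM importin beta, then FRET pre-read. RanGTP-RCC1 (0.6 uM Ran, 2mM GTP, 0.2 uM RCC1) added for 45 min, and the CFP/YFP post-read measured blocked complex dissociation.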
# PLK1 PBD block = blocks phosphopeptide binding to human PLK1 polo-box domain; Plk1 PBD binding of FITC phosphopeptide, fluorescence polarization; Potency, µM, for the others: max response, negative = inhibition, most hits filed as inhibitors; hit rate 2.8% among 360,000; AID 720504; also: potency is read from the fitted curve at half-maximal effect; series mostly up to about 57 µM; % is scaled to controls: 0 for no effect and ±100 for the full control effect; nearly all actives have a fitted effect of over 65% in size
# PI5P4Ka inh = inhibitors of human PI5P4K alpha; max response, %; hit rate 1.2% among 330,000; AID 652105; P48426; PI5P4Kalpha enzyme, ADP-Glo luminescence, 60 min; stronger effect = lower value; active = max response of -50% or lower; inconclusive = between -30% and -50%; inactive = -30% or higher; also: value at the top dose of about 77 µM; % is scaled to controls: 0 for no effect and ±100 for the full control effect
#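 Single end-point luminescence (ADP-Glo) quantified ADP from PI5P4Kalpha turnover; ATP 5 microM final, 1 h at RT, 0.1% CHAPS and 0.28 mM EGTA in HEPES pH 7.4.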
# VDR inhibitor = blocks the human vitamin D receptor; hit rate 0.93% among 400,000; Potency, µM, inactives show max response, negative = inhibition, usual class: inhibitors; P11473; AID 504847; VDR-SRC2-3 peptide fluorescence polarization, 2 h; also: potency is read from the fitted curve at half-maximal effect; % is scaled to controls: 0 for no effect and ±100 for the full control effect
#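 Measured by FP: displacement of SRC2-3 coactivator peptide from VDR by library compounds, following a two-hour ambient incubation.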
# The depositor's hits bear a star; ? = inconclusive; nt = not tested or not shown. Sampled rows, rich in hits. Any-hit rate of the full collection: about 3.6%. Unless noted, calls follow the shape of the dose curve; as a rule, active = well fitted curve in the direction sought with a large enough effect; inconclusive = small, poorly fitted or top-dose-only effect, or another doubt; inactive = no such curve, though single readings can be large; an effect the other way counts as inactive or inconclusive.
SMILES,Rango-impB inh,KAT2A inh,Rango release inh,PLK1 PBD block,PI5P4Ka inh,VDR inhibitor
O=S1OCCN1c1ccccc1 (stereo not drawn),-0.3%,-6.9%,-7.3%,33.6µM*,-10.6,0.0%
N#CN=c1snc(-c2ccccc2Cl)n1-c1ccc(F)cc1,nt,nt,nt,nt,nt,-4.2%
Cc1oc(-c2ccc(-c3ccccc3)cc2)nc1CN(C)C1CCOC1 (stereo not drawn),0.1%,-18.3%,32.8%,23.8µM*,1.3,-20.5%
COCCn1c(=O)c(-c2ccc(Cl)cc2)nc2cnc(N(C)C)nc21,nt,-6.2%,nt,nt,nt,-11.1%
CCCC1(c2ccccc2)NC(=O)N(C/C=C/Cl)C1=O (stereo not drawn),-0.1%,-1.7%,-0.6%,26.7µM*,-8.4,?
CCOCCCNC(=O)CSCc1nc(-c2ccc(SC)cc2)oc1C,-0.1%,-12.6%,2.9%,29.9µM*,5.5,-5.3%
O=C(Nc1ccc(F)cc1F)N1CCCC(c2nc(-c3ccc(F)cc3)no2)C1 (stereo not drawn),1.3%,-3.0%,-8.7%,11.9µM*,0.5,-27.5%
C=CCN1CCCC1CNC(=O)c1cc(S(N)(=O)=O)cc(OC)c1OC (stereo not drawn),nt,0.0%,nt,nt,nt,-2.8%
CCN(CC)CCC(=O)N1c2ccccc2Sc2ccc(C(F)(F)F)cc21,nt,-3.5%,nt,nt,nt,28.2µM*
Cc1[nH]c(=O)[nH]c(=O)c1Sc1ccccc1[N+](=O)[O-],0.2%,-5.0%,10.8%,21.2µM*,-10.5,-8.7%
COc1cc(NC(=O)/C=C/c2ccccc2)c(C(=O)O)cc1OC,0.3%,-10.3%,37.0%,16.8µM*,-28.8,?
COC(=O)C1=C(C)N(CCCC(=O)O)C(=O)NC1c1ccccc1OS(=O)(=O)c1ccc([N+](=O)[O-])cc1 (stereo not drawn),5.5%,nt,12.8%,5.2%,-105.2*,6.3%
N#Cc1c(-c2ccco2)cc(-c2ccc(F)cc2)nc1N,?,-11.6%,?,?,-63.9*,-11.8%
Cc1cc(N=Nc2c(O)c3ccccc3[nH]c2=O)ccc1N=Nc1ccc(C(=O)N(C)C)cc1,-5.1%,0.4%,-6.3%,-1.4%,-20.4,-10.4%
COc1ccc(CNC(=O)Cc2c(C)c3ccc(O)cc3oc2=O)cc1,nt,?,nt,nt,nt,3.6%
CCCCCCNC(=O)N[C@H](C(=O)NCCC[C@H]1CN2C(=NC[C@H]2C)N1CCC(c1ccccc1)c1ccccc1)C(C)O (stereo partly drawn),nt,7.94µM*,nt,nt,nt,nt
CCOc1ccc(-c2nc3c(c(SCC(=O)Nc4ccccc4C)n2)Cc2ccccc2O3)cc1,nt,-2.9%,nt,nt,nt,1.8%
C=CCn1c(SCC(=O)N2CC(=O)Nc3ccccc32)nc2scc(-c3ccccc3)c2c1=O,-2.8%,-7.7%,-11.5%,11.9µM*,-11.8,4.1%
CC(C(=O)Nc1ccc2c(c1)OCO2)c1ccc([N+](=O)[O-])cc1 (stereo not drawn),-0.5%,16.6%,6.6%,-10.8%,-0.6,4.6%
NS(=O)(=O)c1cccc(NC(=O)CCSc2ccc(Cl)cc2)c1,-1.2%,-4.7%,?,11.9µM*,-10.4,?
CC(=O)N1CCOc2ccc(S(=O)(=O)Nc3ccc(C)cn3)cc21,1.0%,0.1%,6.1%,-17.5%,-0.9,-18.0%
Cc1[nH][nH]c(=O)c1C(c1ccc(O)c([N+](=O)[O-])c1)c1c(C)[nH][nH]c1=O,-0.6%,11.7%,15.0%,-8.2%,-11.3,4.0%
CCOc1cc(C(=O)NCCc2ccc(S(N)(=O)=O)cc2)cc(OCC)c1OCC,0.9%,-12.2%,11.9%,29.9µM*,2.3,-22.9%
O=C(Nc1nnc(Cc2ccc(Cl)cc2)s1)C1CCN(C(=O)c2ccco2)CC1,nt,nt,nt,nt,nt,-4.3%
NC(=O)c1cc(S(=O)(=O)N2CCOCC2)ccc1Sc1ccccc1N,1.0%,-2.0%,-9.8%,15µM*,4.4,-18.3%
SMILES,Rango-impB inh,KAT2A inh,Rango release inh,PLK1 PBD block,PI5P4Ka inh,VDR inhibitor
Cc1ccc(Cl)cc1NC(=O)N1CCC(CN2CCCCCC2)CC1,nt,0.5%,nt,nt,nt,3.5%
C[N+]1(Cc2ccccc2)CCC(C(=O)OCC2CCCC2)CC1 (stereo not drawn),nt,12.7%,nt,nt,nt,13.5%
Cc1ccc(Cl)c2c1=NC(=O)C=2c1[nH]c(=S)[nH]c1O,0.4%,-2.8%,2.7%,-17.0%,-74.8*,?
CCOCc1[nH]c(=S)[nH]c(=O)c1Cc1ccc(OCC)cc1,2.5%,-0.7%,2.1%,26.7µM*,4.3,-16.3%
O=C(CBr)c1ccc([N+](=O)[O-])c(CS(=O)(=O)c2ccc(Cl)cc2)c1,3.9%,18.3%,2.0%,-23.0%,-7.2,35.5µM*
CCC(=O)Nc1ccc(Cl)c(NC(=O)c2ccc([N+](=O)[O-])cc2)c1,-1.6%,-10.4%,9.1%,8.44µM*,-23.1,?
COc1ccccc1Cc1nc2ccccc2nc1SCC(=O)N1CCC(C)CC1,nt,-10.5%,nt,nt,nt,6.4%
Cc1nc2nc(NC(=O)C(C)(C)C)[nH]n2c(=O)c1Cc1ccccc1,nt,-3.8%,nt,nt,nt,6.5%
Oc1ccc(/C=N/N2CCOCC2)c(O)c1O,-0.1%,2.7%,-6.6%,9.47µM*,-21.5,?
COc1ccccc1S(=O)Cc1ccc(C(=O)NCc2ccccc2Cl)o1 (stereo not drawn),-5.9%,-4.3%,-11.1%,26.7µM*,-5.3,?
CSc1ccc(CCNC(=O)CN2C(=O)c3cccnc3Oc3ccc(C)cc32)cc1,0.1%,-3.2%,6.7%,-21.2%,-4.5,-6.1%
CC(C)(C)OC(=O)N1CCC(c2c(C(=O)NCCN3CCOCC3)cnn2-c2ccc(F)cc2)CC1,nt,16.4%,nt,nt,nt,-4.8%
Cc1cccc(NC(=O)C(Cc2ccccc2)n2cccc2)c1C (stereo not drawn),nt,-0.4%,nt,nt,nt,-8.4%
CCOC(=O)c1cc(CC)sc1NC(=O)C1CC1,-0.4%,-7.8%,-4.8%,-4.9%,nt,16.2%
Nc1c(-c2ccccc2)cnc2c(-c3ccccc3)cnn12,0.5%,-2.3%,-9.6%,1.9%,6.1,-18.0%
O=C(Nc1ccc2[nH]c(=S)sc2c1)Nc1ccccc1F,0.0%,19.0%,-7.8%,21.2µM*,-72.2*,?
CCc1ccccc1NC(=O)Cc1c(C(=O)O)[nH]c2ccc(Cl)cc12,nt,-1.1%,nt,nt,nt,?
Cc1ccccc1CN1CCc2c(OCC(=O)N3CCCCC3)cccc2C1=O,-0.2%,-0.1%,1.0%,29.9µM*,-10.9,-29.9%
CCOc1cc(/C=C2\C(=N)N3N=CSC3=NC2=O)ccc1OS(=O)(=O)c1ccccc1,?,-26.6%,-17.7%,23.8µM*,?,?
COC(=O)C1=C[C@@H](C(=O)OC)[C@@H]2C3=C(C(=O)[C@@]2(CC(C)C)NC(=O)c2ccccc2)[C@H](C)n2c(=O)n(-c4ccccc4)c(=O)n2[C@@H]3C1,nt,nt,nt,nt,nt,-5.1%
CC(=O)N(c1ccc2oc(=O)sc2c1)S(=O)(=O)c1cccs1,-1.2%,-0.4%,30.6%,?,-17.7,89.1µM*
CCOc1cccc(/C=N/N=C/c2cccc(OCC)c2O)c1O,?,2.3%,1.3%,-2.8%,-9.0,-9.1%
c1ccc(Cn2nnnc2-c2ccco2)cc1,0.1%,-7.2%,-14.5%,-4.4%,nt,-6.6%
